High-throughput results deposited in PubChem by National Center for Advancing Translational Sciences (NCATS).
ALOX12 inh: ALOX12 (human) lipoxygenase inhibition; P18054; purified 12hLO, xylenol orange hydroperoxide absorbance; Potency, µM (doses to about 108 µM), for the others: at the top dose activity change, negative = inhibition, most hits filed as inhibitors; 1.1% of 580,000 active
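Purified human 12hLO (150 nM final) in 25 mM Hepes, 0.01% Triton X-100, pH 7.0 was preincubated 15 min at room temperature with compound. Then 40 uM arachidonic acid was added, 30 min. Hydroperoxide was read by Fe-XO absorbance ratio 573/405 nm.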
TDP1 cell noCPT: qHTS for Inhibitors of human tyrosyl-DNA phosphodiesterase 1 (TDP1): qHTS in cells in absence of CPT; Potency, µM (highest dose often 46.2 µM), without a hit: top-dose activity change, negative = growth inhibition, hits mostly inhibitors; 15% of 420,000 active; AID 686978, 2013; DT40 Tdp1-/- hTDP1 cells, no CPT, ATP luminescence, 48 h; also: nearly all actives have a fitted effect of over 55% in size
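Growth of hTDP1-complemented DT40 Tdp1-knockout cells is measured by ATP luminescence after at least 48 hr compound exposure at 37 °C, with DMSO substituting for the 20 nM CPT used in the parallel screen.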
ELG1 DNA repair: blocks ELG1-dependent DNA repair in HEK293T cells; Potency, µM (series often up to 46.1 µM), inactives show top-dose activity change, negative = inhibition, most hits filed as inhibitors; AID 504467; HEK293T ELG1-luciferase reporter, luminescence, 16 h; DNA damage induced by 5-fluorouridine; 2.3% of 330,000 active; also: nearly all actives have a fitted effect of over 55% in size
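Quantitative HTS, concentration-response format. 2,000 cells/well co-treated with 5-fluorouridine and compound, 16 hr in 5% CO2 at 37 °C; ONE-Glo luminescence read after 30 min.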
TDP1 cell CPT: growth inhibition of DT40 Tdp1-/-;hTDP1 cells with camptothecin (screen for TDP1 inhibitors); chicken DT40 Tdp1-/-;hTDP1 cells + 20 nM CPT, ATP luminescence, 48 h; Potency, µM (highest dose often 46.2 µM), for the others: at the highest dose activity change, negative = growth inhibition, usual class: inhibitors; 12% of 420,000 active; AID 686979; also: nearly all actives have a fitted effect of over 55% in size
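Chicken DT40 Tdp1-/- cells complemented with human TDP1, 400 cells/well, exposed to compounds plus 20 nM camptothecin for at least 48 h at 37 C; viability read as ATP content by CellTiter-Glo luminescence.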
RORg inh: blocks mouse ROR gamma transcriptional activity; Potency, µM (titrated, usually from 53.6 µM), for inactives: top-dose activity change, negative = inhibition, hits mostly inhibitors; AID 2551; P51450; Drosophila S2 Gal4-RORgamma UAS-luciferase reporter, 20 h; 5.4% of 310,000 active; also: nearly all actives have a fitted effect of over 60% in size
Target sequence (P51450 whole entry, looked up, the tested form may be a part): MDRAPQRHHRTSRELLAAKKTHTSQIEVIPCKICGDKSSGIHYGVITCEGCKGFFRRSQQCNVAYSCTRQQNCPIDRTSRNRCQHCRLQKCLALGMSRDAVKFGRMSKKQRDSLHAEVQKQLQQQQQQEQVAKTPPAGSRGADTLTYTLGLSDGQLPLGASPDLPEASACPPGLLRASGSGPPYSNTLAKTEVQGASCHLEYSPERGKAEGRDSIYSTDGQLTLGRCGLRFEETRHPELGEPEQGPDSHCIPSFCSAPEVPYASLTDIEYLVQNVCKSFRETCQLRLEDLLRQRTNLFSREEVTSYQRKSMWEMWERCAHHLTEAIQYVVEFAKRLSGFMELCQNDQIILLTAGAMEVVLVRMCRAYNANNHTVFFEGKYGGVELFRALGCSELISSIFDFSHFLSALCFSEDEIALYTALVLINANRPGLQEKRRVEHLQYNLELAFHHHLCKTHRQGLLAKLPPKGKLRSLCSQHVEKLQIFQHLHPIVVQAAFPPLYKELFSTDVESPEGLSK
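Read-out: Photinus luciferase luminescence; inhibitors lower reporter signal. Insect Schneider cells with Gal4-ROR gamma fusion under metallothionein promoter, UAS reporter; 700 uM final copper sulfate induction, 20 hr, ambient temperature.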
Gal4-VP16 FLuc: counter-screen for ROR gamma inhibitors: Gal4-VP16 reporter. Drosophila S2 Gal4-VP16 UAS-luciferase, luminescence, 20 h. Potency, µM (highest dose often 53.6 µM), for the others: at the top dose activity, negative = inhibition, usual class: inhibitors. 3.5% of 310,000 active. AID 2546;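 also: Gal4-VP16 expression switched on by copper sulfate through the metallothionein promoter; nearly all actives have a fitted effect of over 50% in size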
The depositor's hits bear a star; ? = inconclusive; . = no result shown; ! = a repeat was not active; [ ] = another dose, or the depositor's remark. The list is not random: actives were taken first. Their share in the collection is about 15%. Calls follow the shape of the dose curve; as a rule, active = well fitted curve in the direction sought with a large enough effect; inconclusive = small, poorly fitted or top-dose-only effect, or another doubt; inactive = no such curve, though single readings can be large; an effect the other way counts as inactive or inconclusive. % is scaled to controls: 0 for no effect and ±100 for the full control effect; potency is read from the fitted curve at half-maximal effect.

SMILES	ALOX12 inh	TDP1 cell noCPT	ELG1 DNA repair	TDP1 cell CPT	RORg inh	Gal4-VP16 FLuc
CC(NC(=O)CC(c1ccccc1)c1cc(Cl)ccc1O)c1ccccc1 (stereo not given)	-17%	21µM*	-26%	15µM*	39%	3%
Cc1ccc2cc(/C=C/C(=O)NC3CCCC3)oc2c1	-32%	.	.	.	.	.
COc1cccc(NC(=O)COC(=O)c2cc3c(C)nn(-c4ccc(F)cc4)c3s2)c1	30%	.	.	.	.	.
COc1ccc(/C=C/c2cc(C(F)(F)F)[nH]c(=O)n2)cc1OC	8.9µM*	-21%	3%	-6%	-28%	1%
CCn1cc(C(=O)OCC(=O)c2cc(C)n(-c3ccc(OC(F)F)cc3)c2C)c(=O)c2ccc(C)nc21	-24%	13µM*	?	?	11%	-9%
CC(C)CCN1CCNC(=O)C1CC(=O)N(Cc1cnn(C)c1)C1CC1 (stereo not given)	14%	.	.	.	.	.
O=[N+]([O-])c1ccc(NC(c2ccccc2)c2ccc3cccnc3c2O)cc1 (stereo not given)	?	4.6µM*	.	3.3µM*	.	.
COC(=O)c1c(-c2cccs2)csc1NC(=O)COc1ccc(C)cc1	-15%	?	.	?	.	.
COc1cc(C(=O)N2CCCc3ccccc32)cc(OC)c1OC	4%	21µM*	?	18µM*	-22%	0%
Clc1ccc(SCCOCCN2CCOCC2)cc1	-12%	?	-4%	-28%	-16%	5%
O=C(c1ccc2[nH]ccc2c1)N1CCCN(c2cc(-c3ccc(F)cc3)[nH]n2)CC1	48%	.	.	.	.	.
NC(=O)C1CCN(C(=O)CCc2nc3sc4c(c3c(=O)[nH]2)CCCC4)CC1	18µM*!	-2%	-2%	-1%	.	.
COc1ccc2[nH]cc(CCNC(=O)C3(Cc4cccnc4)CCCCC(=O)N3)c2c1 (stereo not given)	9%	.	.	.	.	.
CC(C)C[C@H]1COCCS(=O)(=O)N1Cc1ccccc1F	?	-1%	.	-7%	.	.
COCCCn1c(SCC(=O)Nc2ccc(OC)cc2)nc2c(sc3ccccc32)c1=O	-21%	-4%	.	5%	.	.
O=C(CCn1ccc2cc(S(=O)(=O)N3CCCC3)ccc21)NCc1cccc(Br)c1	-14%	?	.	18µM*	.	.
CS/C(=N\S(=O)(=O)c1ccc(Cl)cc1)c1ccccc1	-10%	-23%	0%	-12%	31%	-7%[0.365 µM]
COCc1noc([C@@H]2CN(C3CCN(CC(C)C)CC3)C[C@H]2CO)n1	43%	.	.	.	.	.
CN(C)c1ccc(NC(=O)c2sc(SCC(=O)Nc3nccs3)nc2N)cc1	-4%	16µM*	?	?	?	-3%
Cc1[nH]n(-c2ccccc2)c(=O)c1/C=C1/C=c2ccccc2=N1	-7%	21µM*	?	?	31%	?
COc1ccc(NC(=O)c2sc(-c3c(F)cccc3OC)nc2C)c(OC)c1	5%	.	.	.	.	.
CN1C(=O)c2ccccc2Sc2ccc(NC(=O)Cc3c(F)cccc3Cl)cc21	?	7.3µM*	.	13µM*	.	.
Cc1cccc(NC(=O)CCc2nc3sc4c(c3c(=O)[nH]2)CCCC4)c1	-28%	?	11%	?	.	.
Cc1sc(NC(=S)NC(=O)c2ccccc2)c(C#N)c1C	-14%	?	.	?	.	.
Cc1ccc(NC(=O)CSc2nc(N)c3c4c(sc3n2)CSC(C)(C)C4)cc1	-24%	16µM*	?	23µM*	?	-14%
SMILES	ALOX12 inh	TDP1 cell noCPT	ELG1 DNA repair	TDP1 cell CPT	RORg inh	Gal4-VP16 FLuc
CSc1ccc(C2c3[nH]c4ccccc4c3CCN2C(=O)CCc2ccccc2)cc1 (stereo not given)	-17%	-21%	.	-18%	.	.
CN(C)c1ccc(CN2CCC(C(=O)NC(c3ccc(Cl)cc3)c3cnccn3)CC2)cc1 (stereo not given)	?	16µM*	.	21µM*	.	.
O=C(CCl)Nc1ccc(S(=O)(=O)NC2=NCCCCC2)cc1	-4%	13µM*	?	18µM*	.	.
CC(C)N1CCC2(CC1)N=C(c1ccc3c(c1)OCO3)CC(c1cc(Cl)ccc1O)N2 (stereo not given)	-2%	5.2µM*	-22%	5.8µM*	?	-8%[0.365 µM]
COC(=O)c1ccc2c(c1)N(Cc1nc(-c3ccc(Cl)cc3)oc1C)C(=O)C1CCCN21 (stereo not given)	?	?	.	21µM*	.	.
COc1ccccc1/C=C1\S/C(=N/NC(=O)c2cccc(Br)c2)NC1=O	2%	21µM*	1%	?	0.32µM*	0.56µM*
Cn1c2ccccc2c(=O)c2ccc(NCc3ccc4c(c3)OCO4)cc21	?	15µM*	.	23µM*	.	.
COc1ccc(CN2C(=O)CCCc3ccccc32)cc1	?	21µM*	-19%	?	1%	1%
CCN1CC2(CCC1=O)CCN(C(=O)[C@@](C)(N)Cc1ccccc1)CC2	12%	.	.	.	.	.
CC(=O)c1cccc(NC(=O)c2cccc3c(-c4cnn(C)c4)coc23)c1	1%	21µM*	.	13µM*	.	.
COc1ccc(Cl)cc1NC(=O)[C@H]1C[C@H](CCC(N)=O)N[C@]12C(=O)Nc1c(C)cc(Cl)cc12	-19%	.	.	.	.	.
O=C1C=CC(=Nc2cccc3c2C(=O)c2ccccc2-3)O1	.	?	.	-82%	.	.
CCOc1ccc(NC(=O)C2CCN(S(=O)(=O)c3c(C)noc3/C=C/c3c(C)cc(C)cc3C)CC2)cc1	-20%	6.5µM*	.	9.2µM*	.	.
CS(=O)(=O)N(CC(=O)NCc1ccc2c(c1)OCO2)Cc1ccccc1	-8%	21µM*	7%	29µM*	-14%	-29%
O=C(N/N=C/c1ccc(OCCCOc2ccccc2Cl)cc1)c1ccccc1	-8%	.	.	.	.	.
CCOC(=O)c1cc(-c2ccc(F)cc2)n(CCC(=O)NC2CCN(Cc3ccccc3)CC2)c1C	-29%	15µM*	?	16µM*	-42%	1%
COc1ccc(OC)c(CN2C(=O)CCCCC2(C)c2nnnn2C2CCCC2)c1 (stereo not given)	9%	.	.	.	.	.
Cc1noc([C@@H](C)NC(=O)Nc2cccnc2)c1C(=O)O	-7%[176 µM]	.	.	.	.	.
CN1C[C@H](NCc2ccc(C(F)(F)F)cc2)CCC[C@@H](C(=O)N(C)Cc2cccnc2)CC1=O	22%	.	.	.	.	.
Cc1ccc(Cl)cc1NC(=S)N(CCCN1CCOCC1)Cc1ccccn1	-10%	-1%	4%	-1%	-36%	-4%
C=CCn1c(C)cc(C(=O)CSc2nc3ccccc3o2)c1C	-11%	?	?	16µM*	0%	?
Cc1ccc(C)c(N2CCN(c3nc4ccccc4c(=O)n3-c3ccc(Cl)cc3)CC2)c1	?	21µM*	.	5.8µM*	.	.
